BoNT-A LC inh2 – BoNT A light chain protease inhibition | hit rate 0.17% among 360,000 | inhibition, % at 10 µM | AID 588499 | multiplex microsphere protease substrate cleavage, flow cytometry; also: plate controls were buffer without enzyme for full effect and enzyme alone for no effect
Autofluor counter – flagged as autofluorescent in microsphere protease counterscreen; compound autofluorescence counterscreen, microsphere flow cytometry; stronger effect = higher value; fluorescence intensity (no concentration beside the values); hit rate 3.1% among 360,000; in the data active = fluorescence intensity above about 16000; inconclusive = no clear call, values can overlap the other calls
BoNT F protease – inhibitors of Botulinum neurotoxin F light chain protease. Multiplex microsphere protease cleavage assay, flow cytometry. inhibition, % at 10 µM. hit rate 0.22% among 360,000. AID 588497; in the data active = inhibition above about 35%, passing the limit was not always enough; inconclusive = no clear call, values can overlap the other calls; also: plate controls were buffer without enzyme for full effect and enzyme alone for no effect
Anthrax LF inh2 – inhibitors of Bacillus anthracis lethal factor protease. multiplex microsphere protease cleavage assay, LF. inhibition, % at 10 µM. hit rate 0.12% among 360,000. P15917; also: plate controls were buffer without enzyme for full effect and enzyme alone for no effect
BJeLR viability – BJeLR cell viability loss | inhibition, % (no concentration beside the values) | BJeLR (HRASV12) viability, CellTiter-Glo ATP luminescence, 48 h | hit rate 0.17% among 300,000; in the data active = inhibition above about 50%; inconclusive = no clear call, values can overlap the other calls
Vc quorum ag – quorum light induction in luxS cqsA deficient V. cholerae. hit rate 0.16% among 350,000. activation, % at 18.7 µM. V. cholerae BH1578 lux reporter, luminescence, 6 h. AID 588436; in the data active = activation mostly above about 9.7%, no sharp cut-off; inconclusive = no clear call, values can overlap the other calls; inactive = mostly below about 3.7%
The depositor's hits bear a star; i = inactive; ? = inconclusive; nt = no result given. Only some compounds are listed: those with a hit (about 3.7% of all), similar ones and a draw of the others. Rule as the data show it, unless noted: active = inhibition above about 30%; inconclusive = no clear call, values can overlap the other calls; inactive = below that.

SMILES	BoNT-A LC inh2	Autofluor counter	BoNT F protease	Anthrax LF inh2	BJeLR viability	Vc quorum ag
COc1cccc(S(=O)(=O)N(C)C[C@@H]2OCc3cnnn3CCCC(=O)N([C@@H](C)CO)C[C@@H]2C)c1	0	3852	-3	-2	nt	0
CN1C(=O)[C@H]2[C@@H](c3ccc(C(F)(F)F)cc3)N[C@]3(CCCN(Cc4ccc(Br)cc4)C3=O)[C@H]2C1=O	0	3601	2	1	nt	i
Cc1ccc(-n2c(Cc3ccccc3)nnc2SCC(=O)NNC(=O)Cc2ccccc2)cc1	0	16282*	-3	-3	7	i
COc1ccc(/C=C/C(=O)N(C(C)C)C(C)C)cc1Br	0	11098	-8	-6	8	-12
CCN(CC)C(=O)C1=C(C)N(CCCOC)C(=O)C(CC(=O)NCCc2ccccn2)C1 (stereo not drawn)	0	3812	-3	-3	nt	0
CC(C)C1Oc2ccccc2N(CC(=O)NCCCN2C(C)CCCC2C)C1=O (stereo not drawn)	0	23299*	2	2	-8	i
Cc1cc(F)ccc1C(O)c1ncc(-c2cccc(F)c2)[nH]1 (stereo not drawn)	0	3497	0	0	nt	4
CCN(CC)c1ccc(N=Cc2c(O)n(-c3ccccc3C)c(=O)[nH]c2=O)cc1	0	9636	-4	0	1	i
O=Cc1cc2ccccc2nc1SCc1ccc(Cl)cc1	0	2284	-17	-3	63*	i
CC1CCN(CC(=O)Nc2ccc(S(=O)(=O)N3CCC(C)CC3)cc2)CC1	-1	3890	-21	-10	8	i
CCOC(=O)c1cnn(-c2cc(C(C)(C)C)nc3c(-c4ccccc4)c(C)nn23)c1N	?	26542*	-11	-4	7	-1
CCc1nc2ccc(C(=O)N(C)CCCN(C)C)cn2c1N(C)Cc1cc2ccccc2s1	-1	3199	-6	-8	nt	i
Cc1cccc(-c2nc(=S)c3c(n2Cc2ccco2)CCCC3)c1	3	22703*	1	-10	-12	0
NC(CCc1ccccc1)c1csc(Nc2cnccn2)n1 (stereo not drawn)	0	3643	-12	-4	nt	i
CNC(=O)C1CCC(=O)N1Cc1ccccc1Cl (stereo not drawn)	0	23165*	-1	-2	4	0
CN(Cc1ccccc1)Cc1ccccc1C(O)c1ccccc1 (stereo not drawn)	-1	3332	-3	0	nt	i
COc1ccc(CCN2C(=O)COc3ccccc3C2C(=O)Nc2ccc3c(c2)OCCO3)cc1OC (stereo not drawn)	1	5765	0	0	nt	nt
Nc1ccc2c(c1)C(=O)c1ccccc1-2	0	3918	?	17	2	-1
S=c1nc[nH]c2nc[nH]c12	-1	5493	-7	0	76*	-3
Cc1ccc(NC(=O)C2c3ccccc3-c3ccccc32)cc1	0	4308	-6	0	nt	nt
Cc1nc(Nc2ccc3c(c2)OCCO3)c2oc3ccccc3c2n1	0	2440	-4	-2	-13	i
COc1ccc(OC)c(N(CC(N)=O)S(=O)(=O)c2ccc(OC)c(OC)c2)c1	0	20080*	0	-1	4	0
CCN1C(c2ccccc2)=C(c2ccccc2)S/C1=C/C=C1\SC(=S)N(C)C1=O	141*	2608	-37	41*	nt	i
Cc1cc(Cl)c(S(=O)(=O)Nc2ccc3c(c2)OCCO3)cc1OCC(=O)NC1CCCCC1	?	19863*	1	-3	-6	i
CC(=O)c1cc2c(cc1NC(=O)CSc1nnc(C3CC3)n1C)OCO2	0	3911	1	-4	nt	0
SMILES	BoNT-A LC inh2	Autofluor counter	BoNT F protease	Anthrax LF inh2	BJeLR viability	Vc quorum ag
CCOc1cccc(-c2nnc3sc(-c4cccs4)nn23)c1	-2	17165*	0	1	8	i
CC(=O)Nc1ccc(N2CCCCC2)cc1	0	7093	-12	-3	-12	i
COc1ccc(N=C2C(=O)Nc3ccccc32)cc1	0	22766*	1	-2	-10	-3
CC1(C(=O)Nc2ccccc2)CCN1C(=O)CCc1ccc(Cl)cc1Cl (stereo not drawn)	0	3986	-3	-13	nt	0
CC(C)(C)SCCNC(=O)CN(c1ccc(F)cc1)S(C)(=O)=O	0	11036	1	-7	13	-1
CCCOc1ccc(N2C(=O)CC(N(C(=O)c3ccco3)c3ccc(OCCC)cc3)C2=O)cc1 (stereo not drawn)	?	16880*	-5	-2	0	0
CCOc1ccc(S(=O)(=O)NCc2cccnc2)cc1C	-1	4322	-9	1	4	0
Cc1ccc(S(=O)(=O)NC(=O)NCc2ccco2)cc1	0	2836	1	-4	nt	-3
COc1ccc(OCC(=O)NC2CCCCCCC2)cc1	-3	3406	-13	-5	0	0
CCCOc1ccc(CN(C)c2ncnc(N)n2)cc1	1	3272	?	-9	-1	i
O=C(Nc1ccc(N2CCOCC2)cc1)c1cccc(S(=O)(=O)N2CCCC2)c1	-7	25105*	-8	-4	-2	3
CCOc1ccc(CCNC(=O)CN(C)S(=O)(=O)c2ccc3c(c2)CCC(=O)N3)cc1OCC	-2	23279*	-2	-2	8	i
CCC(CO)NCc1ccc2c(c1)n(C)c(=O)n2C (stereo not drawn)	0	16488*	0	-1	-1	-6
O=C(NCCc1ccccc1)c1cccnc1	0	3365	0	-1	-3	-1
O=CNc1ccc2c3c(cccc13)-c1ccccc1-2	2	3791	-2	2	nt	-7
O=C(NCc1cccnc1)c1cc(C2CCCN(C(=O)c3cccc(O)c3)C2)on1 (stereo not drawn)	0	3980	-3	-3	nt	i
Cc1nn(Cc2ccc(Cl)c(Cl)c2)c(C)c1NC(=O)c1noc2c1CCCCC2	?	17489*	-9	0	-17	0
Cc1nnc(SCC(=O)NC2CCCCCC2)n1C	1	5614	4	-2	-3	i
CC1(C(=O)Nc2ccc3c(c2)OCCO3)CCC(=O)N1C1CC1 (stereo not drawn)	0	5010	0	0	nt	nt
O=C1NC[C@H](CCCCN2C[C@H](Cc3ccc(O)cc3)N(CCc3ccc(O)cc3)C(=O)C2=O)N(CC2CCCCC2)C1=O	0	5744	1	-5	nt	nt
C=CCn1c(SCC(=O)Nc2ccc3c(c2)OCCO3)nnc1-c1ccco1	-1	16334*	1	-3	-1	-3
Cc1ccc2c(C)c(C(=O)N3CCC(C(N)=O)(N4CCCCC4)CC3)oc2c1C	0	4171	-5	-6	nt	-1
CC(Sc1ccc(S(=O)(=O)N2CCCCC2)cn1)C(N)=O (stereo not drawn)	0	3897	0	4	nt	-1
C(#Cc1ccc(C#CCN2CCOCC2)cc1)CN1CCOCC1	-2	17459*	-3	-2	-5	i
Cc1noc(C)c1C(=O)Nc1nc(C23CC4CC(CC(C4)C2)C3)cs1	0	23212*	-1	0	9	-3
C[C@H](CO)N1C[C@H](C)[C@@H](CN(C)C(=O)c2ccccc2)OCc2cnnn2CCCC1=O	0	3770	-3	1	nt	0
CCc1ccc(NC(=O)CN(c2cccc(C)c2)S(C)(=O)=O)cc1	-1	23603*	-4	-2	5	0

Screening results (PubChem BioAssay)
